Data: PubChem BioAssay (NCI)
About 83,000 compounds went through this panel and 20% of them were active in at least one assay; those are over-represented in the sample as a whole.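 Compound tested at a single concentration for 48 hours in 96-well plates; a percent growth value below 10 was scored as active.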 Unmarked numbers belong to inactive results. Activity calls are given as the source filed them.

These compounds were tested on U251 CNS (assay: NCI-60 one-dose screen, 48 h (100 = growth as untreated, 0 = no growth, -100 = all killed)). Conditions: 10 µM.

Row | Compound | growth
1 | CC(=O)OCC1CCCO1 (stereo unspecified) | 103%
2 | N#CCCc1ccc(O)cc1 | 96.9%
3 | Nc1ccc(N=Nc2ccc(S(=O)(=O)O)cc2)c2ccccc12 | 98.9%
4 | O=C1OC(=O)C2C1C1(Cl)C(Cl)=C(Cl)C2(Cl)C2C(=O)OC(=O)C21 (stereo unspecified) | 101%
5 | O=c1[nH]nc(SC2CCCCC2)c(=O)[nH]1 | 103%
6 | Cc1cc(C(O)(c2ccc(Nc3ccccc3)cc2)c2ccc(Nc3ccc(S(=O)(=O)O)cc3)cc2)ccc1N (stereo unspecified) | -59.4% (active)
7 | CCCNC(=O)c1ccc(S(N)(=O)=O)cc1 | 103%
8 | CN(C)c1ccc2oc(=O)c3ccccc3c2c1 | 94.3%
9 | Cc1ccc(CCCC(=O)O)c(C)c1 | 94.1%
10 | Oc1ccccc1-c1nnco1 | 82.9%
11 | COc1ccc(C(O)c2ccccc2)cc1 (stereo unspecified) | 94.1%
12 | FC(F)(F)c1ccc2c(c1)N(CCCN1CCN(C3CC3)CC1)c1ccccc1S2 | 25.8%
13 | CC(=O)NCc1cc(C)c(C)cc1C | 97.9%
14 | CCC(C)(O)c1ccc(C)cc1 (stereo unspecified) | 105%
15 | CC(C)(N)COS(=O)(=O)O | 103%
16 | Cc1cc(C)cc(NCCC#N)c1 | 105%
17 | O=C(O)CSCSCC(=O)O | 94.3%
18 | O/N=C/c1ccc(O)cc1O | 90.6%

Row | Compound | growth
19 | CCO/C=C1\SC(=S)N(c2cccc(C)c2)C1=O | 98.6%
20 | Cc1cc2ccccc2c(O)c1C#N | 109%
21 | O=C(O)/C=C/C(=O)NCc1ccccc1 | 118%
22 | Cc1cc2nc(CO)[nH]c2cc1C | 108%
23 | C=CCNc1ccccc1 | 106%
24 | NC(=O)NC(=O)c1ccc(Cl)cc1 | 106%
25 | CCOc1ccc(I)cc1 | 103%
26 | CC(C)C(C#N)(C(C)C)C(C)C | 102%
27 | CCCCOC(OCCCC)c1ccccc1 | 109%
28 | NC(=O)c1ccc(N=C(N)N=C(N)N)cc1 | 101%
29 | CCOc1ccccc1/C=N/Nc1nc2ccccc2o1 | 105%
30 | CO[C@H]1C[C@@H]2CC[C@@H](C)[C@@](O)(O2)C(=O)C(=O)N2CCCC[C@H]2C(=O)O[C@H]([C@H](C)C[C@@H]2CC[C@@H](O)[C@H](OC)C2)CC(=O)[C@H](C)C=C(C)[C@@H](O)[C@@H](OC)C(=O)[C@H](C)C[C@H](C)/C=C/C=C/C=C1C | 51.8%
31 | COC(=O)/C=C/C(=O)NC(N)=O | 96.8%
32 | Cc1ccc(O)c(C(=O)c2ccccc2)c1 | 105%
33 | CN(C)c1ccc(C(c2ccc(O)cc2)c2ccc(N(C)C)cc2)cc1 | 98.5%
34 | Nc1ccc(N)c([N+](=O)[O-])c1 | 107%
35 | CCOC(=O)c1[nH]c(C)c(C(C)=O)c1C | 91.2%
36 | CC(C)C1CCCCC1O (stereo unspecified) | 100%
